In the library only some 1.1% were active in any assay of this set; here they are far more common.
PfHsp40 rescue = restores yeast growth despite PfHsp40 toxicity; growth rescue, % at 12.5 µM; hit rate 0.68% among 340,000; S. cerevisiae expressing PfHsp40, growth rescue, ATP luminescence; in the data active = growth rescue above about 28%, passing the limit was not always enough;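 note: yeast W303a lacking pdr1 and pdr3 grown in galactose medium; growth measured after three days at 30 °C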
FadD28 binding = M. tuberculosis FadD28 bisubstrate binding inhibition; FadD28 bisubstrate probe binding, fluorescence polarization; inhibition, % at 12.5 µM; hit rate 0.22% among 360,000; in the data active = inhibition above about 8.5%, passing the limit was not always enough
BioA inh = inhibitors of Mycobacterium tuberculosis BioA enzyme. inhibition, % at 9.99 µM. purified M. tuberculosis BioA enzyme, plate reader. hit rate 0.096% among 360,000. AID 602481; in the data active = inhibition above about 40%
PrP 5UTR inh = inhibition of PrP 5' UTR reporter expression | AID 488862 | hit rate 0.35% among 340,000 | inhibition, % (no concentration beside the values) | cell-based PrP 5' UTR mRNA reporter, plate reader; in the data active = inhibition above about 52%; note: 0 = median of the neutral control wells
TcdB inh = inhibitors of Clostridioides difficile toxin B glycohydrolase; P18177; TcdB glycohydrolase enzymatic assay, plate reader; inhibition, % at 9.99 µM; hit rate 0.24% among 350,000; in the data active = inhibition above about 10%
PrP UTR cherry = prion 5' UTR mRNA inhibition, cherry-pick retest; cell-based prion protein 5' UTR reporter, plate reader; hit rate 48% among 1,100; inhibition, % at 2.5 µM; shares compounds with PrP 5UTR inh; in the data active = inhibition above about 54%
Starred values were filed as active, the others as inactive; ? = inconclusive; · = not tested or not shown.

SMILES	PfHsp40 rescue	FadD28 binding	BioA inh	PrP 5UTR inh	TcdB inh	PrP UTR cherry
O=C(CC1Oc2ccccc2NC1=O)NCCCN1CCN(C2CCCCC2)CC1 (centres undefined)	0	0	-2	70*	1	-12
CN(C)S(=O)(=O)c1ccc(NC(=O)/C=C/c2ccccc2Cl)cc1	0	-12	·	-32	·	·
CCN(CC)c1ccc(/C=N/N=C(N)N)c(O)c1	-1	0	·	62*	-11	90*
COc1ccc(N=CC2=C(O)c3ccccc3C2=O)c(OC)c1	0	0	-2	69*	·	64*
O=S1(=O)[C@H]2C[C@@H]3C=C[C@@]2(CN1Cc1cccc(C(F)(F)F)c1)O3	0	1	0	-20	2	·
O=C(NC1=NCCS1)C1COc2ccccc2O1 (centres undefined)	1	-4	-1	72*	·	77*
CC(C)(C)C(=O)C(Cc1ccccc1Cl)n1cncn1 (centres undefined)	25	-2	0	-14	·	·
COc1ccc(S(=O)(=O)n2nc(-c3ccc(Cl)cc3)cc2N)cc1OC	0	-1	2	56*	2	1
Cc1ccc(-c2ccc3c(c2)O[C@@H](CN(C)Cc2ccncc2)[C@@H](C)CN([C@H](C)CO)S3(=O)=O)cc1	·	·	-1	·	0	·
CN1c2ccc(C#Cc3cccnc3)cc2[C@H]2[C@H](CCN2C(=O)CN2CCOCC2)[C@@H]1CO	·	·	19	·	·	·
Cc1nn2cc(-c3cccc(Cl)c3)cnc2c1Cl	1	1	1	-90	0	·
Cc1noc(C)c1S(=O)(=O)Nc1ccc2c(c1)C(=O)N([C@H](C)CO)C[C@H](C)[C@H](CN(C)Cc1ccc(C(=O)Nc3ccccc3N)cc1)OCCCC[C@@H](C)O2	·	·	·	·	0	·
COc1cc(-c2noc(C)c2-c2ccc(N(C)C)nc2)cc(OC)c1OC	0	-2	0	67*	3	90*
O=C(O)CSCC(=O)Nc1ccc(C2CCCCC2)cc1	2	0	-1	53*	·	54*
O=C(C[C@@H]1CC[C@@H]2[C@H](COC[C@@H](O)CN2C(=O)Nc2ccccc2)O1)NC1Cc2ccccc2C1	·	·	-1	·	1	·
Cc1nc2ccc(Cl)cc2[nH]1	0	-1	0	3	1	·
CNC(=O)CC1C(=O)N(Cc2ccccc2)C(=S)N1NC(=O)c1cccc(F)c1 (centres undefined)	-1	-1	0	-9	1	·
O=C(O)c1cccc(COc2ccccc2Cl)c1	0	-2	0	69*	1	83*
O=C(c1ccccc1)n1ccc(-c2cnc(-c3ccccc3)s2)n1	-1	-1	·	54*	·	-35
CCCCOCC(O)CCc1n[nH]c(=S)n1-c1ccccc1 (centres undefined)	0	-1	·	80*	0	5
C=CCN=C1NN=C(c2ccc3c(c2)OCCO3)CS1	-2	2	0	59*	1	79*
CCOc1ccc(Nc2nc(N)c3ccccc3n2)cc1	-7	-2	0	56*	1	41
COc1ccc(S(=O)(=O)N2CCCCN3[C@H](C2)[C@H](c2ccc(C4=CCCCC4)cc2)[C@@H]3CO)cc1	·	·	1	·	-2	·
CC1CCCN(c2ncnc3c2cnn3-c2ccc(Cl)cc2)C1 (centres undefined)	-1	-4	3	88*	2	84*
COc1cccc(-c2cn(CC[C@@H]3CC[C@@H](NC(=O)CN(C)C)[C@@H](CO)O3)nn2)c1	·	·	-1	·	0	·
SMILES	PfHsp40 rescue	FadD28 binding	BioA inh	PrP 5UTR inh	TcdB inh	PrP UTR cherry
CCCC1(CCC)C(=O)NC(=Nc2ccc(C)cc2)NC1=O	·	·	·	·	1	·
O=C(NC1CCCCC1)c1ccc2c(c1)OCO2	0	-1	0	-36	3	·
Cc1ccc(S(=O)(=O)N2CCOCC2)cc1C(=O)Nc1cc(S(=O)(=O)N2CCCCC2)ccc1O	1	-1	1	-8	1	·
COc1ccc(C2=Nn3c(nnc3-c3ccccc3OC)SC2)cc1OC	0	-2	9	56*	·	77*
C[C@@H]1CN([C@@H](C)CO)C(=O)Cc2cc(NC(=O)CCC(F)(F)F)ccc2O[C@@H]1CN(C)Cc1ccc(-c2ccccc2)cc1	·	·	0	·	1	·
CN(C)c1ccc(NC(=S)c2ccccn2)cc1	3	0	2	83*	-2	80*
O=C(NCCN1C(=O)S/C(=C/c2cccnc2)C1=O)c1ccc(S(=O)(=O)N2CCCC2)cc1	-2	-3	·	85*	0	-17
Cc1nc2c(ccc3c([N+](=O)[O-])cccc32)c(C)c1C	0	1	-1	71*	3	-53
O=C(C[C@@H]1CC[C@@H](NC(=O)c2ccncc2)[C@@H](CO)O1)NCC1CCCCC1	·	·	-1	·	-1	·
Cc1noc(C)c1NC(=O)Nc1ccc2c(c1)CC(=O)N([C@H](C)CO)C[C@@H](C)[C@@H](CN(C)C(=O)Nc1cccc3ccccc13)O2	·	·	15	·	1	·
COc1cc(C(NC(C)=O)NC(C)=O)ccc1OCc1ccccc1	-2	-5	·	-20	·	·
COc1cc(SC)ccc1C(=O)Nc1ccc(Cl)cn1	0	-3	-2	60*	1	55*
COCCNC(=O)C[C@@H]1C[C@H]2c3cc(NC(=O)Nc4ccccc4)ccc3O[C@H]2[C@@H](CO)O1	·	·	0	·	0	·
O=C1C=C(c2ccc(O)cc2)C[C@@H](c2ccc3c(c2)OCO3)C1	2	-7	1	67*	1	2
Cc1ccc2c([N+](=O)[O-])cccc2n1	-1	-3	·	-12	·	·
CC(=O)c1c(C)[nH]c(C(=O)CSc2nnc(N)s2)c1C	1	0	·	55*	0	1
O=C(O)c1cccc2c1-c1ccccc1/C2=N\Nc1ccccc1	·	?	0	-37	0	·
COc1cccc(OC)c1C(=O)NC(=S)NNC(=O)[C@H]1C[C@@H]1c1ccccc1	1	-4	-1	-38	2	·
COc1cccc(NC(=O)N(C)C[C@H]2Oc3cc(C#Cc4ccc(F)cc4)ccc3S(=O)(=O)N([C@H](C)CO)C[C@@H]2C)c1	·	·	-9	·	1	·
Cc1nc2ccccc2c(=O)n1/N=C/c1c(O)ccc2oc3c(c12)CCCC3	0	0	·	61*	·	-2
COC(=O)C1=CO[C@@H](O[C@@H]2O[C@H](CO)[C@@H](O)[C@H](O)[C@H]2O)C2C1C=C[C@@]2(O)CO (some centres undefined)	0	-1	1	76*	0	-29

Screening results as filed in PubChem.
